Compound activity from PubChem BioAssay.
An excerpt weighted towards active compounds, which were near 10% of everything screened.
MCF10A rereplic – A quantitative high throughput screen for small molecules that induce DNA re-replication in MCF 10a normal breast cells; MCF 10A DNA re-replication, Hoechst nuclear intensity, 48 h; Potency, µM (highest dose often 46.1 µM), for the others: at the top dose activity, positive = re-replication, actives largely listed as activators; 2.9% of 350,000 active; AID 624296, 2012; further: % of control where 0% means no effect; nearly all actives have a fitted effect of over 50% in size
RORgamma inh – qHTS for inhibitors of ROR gamma transcriptional activity. Potency, µM (top dose mostly 53.6 µM), for the others: at the highest dose activity change, negative = inhibition, usual class: inhibitors. Nuclear receptor ROR-gamma (Mus musculus), P51450. 5.4% of 310,000 active. Drosophila S2 Gal4-RORgamma UAS-luciferase reporter, 20 h; further: on the % scale 0 is the no-effect control and ±100 the full control effect; nearly all actives have a fitted effect of over 60% in size
Target sequence (P51450 whole entry, looked up, the tested form may be a part): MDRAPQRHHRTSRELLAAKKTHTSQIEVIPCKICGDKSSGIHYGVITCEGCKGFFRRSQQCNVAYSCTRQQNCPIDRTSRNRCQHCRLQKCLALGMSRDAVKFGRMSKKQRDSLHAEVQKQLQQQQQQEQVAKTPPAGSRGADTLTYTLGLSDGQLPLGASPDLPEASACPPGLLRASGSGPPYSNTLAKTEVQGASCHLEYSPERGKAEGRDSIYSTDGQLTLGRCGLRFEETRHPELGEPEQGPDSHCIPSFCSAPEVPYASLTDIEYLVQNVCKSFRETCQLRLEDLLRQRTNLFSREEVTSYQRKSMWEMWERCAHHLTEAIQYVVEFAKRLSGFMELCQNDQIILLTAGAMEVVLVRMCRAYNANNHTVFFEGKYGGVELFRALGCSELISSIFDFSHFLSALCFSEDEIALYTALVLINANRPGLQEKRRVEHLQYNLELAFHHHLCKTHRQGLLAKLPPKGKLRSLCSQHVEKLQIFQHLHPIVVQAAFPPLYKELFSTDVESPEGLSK
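Stably transfected Drosophila Schneider cells are the test system, with ROR gamma fused to Gal4 and luciferase under UAS control; luminescence is read after 20 hr of 700 uM copper sulfate induction at ambient temperature.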
Gal4-VP16 FLuc – VP16 counterscreen qHTS for inhibitors of ROR gamma transcriptional activity. Potency, µM (series often up to 53.6 µM), for inactives: top-dose activity, negative = inhibition, usual class: inhibitors. Drosophila S2 Gal4-VP16 UAS-luciferase, luminescence, 20 h. AID 2546, 2010. 3.5% of 310,000 active;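 further: Gal4-VP16 expression switched on by copper sulfate through the metallothionein promoter; on the % scale 0 is the no-effect control and ±100 the full control effect; nearly all actives have a fitted effect of over 50% in size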
KB-3-1 tox – qHTS assay for MDR1-selective chemotherapeutics: Primary screen using the parental adenocarcinoma cell KB-3-1; 1.4% of 400,000 active; AID 1347075, 2019; Potency, µM (series often up to 46.1 µM), usual class: cytotoxic; KB-3-1 viability, CellTiter-Glo ATP luminescence, 72 h; further: on the % scale 0 is the no-effect control and ±100 the full control effect; nearly all actives have a fitted effect of over 60% in size
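Viability of parental KB-3-1 cells, measured by CellTiter-Glo luminescence, followed a 72 h incubation at 37 °C with pinned compounds in phenol-red-free DMEM containing 10% FBS.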
SW480 rerep – A quantitative high throughput screen for small molecules that induce DNA re-replication in SW480 colon adenocarcinoma cells; SW480 DNA re-replication, Hoechst DNA content imaging, 48 h; Potency, µM (series often up to 46.1 µM), inactives show at the highest dose re-replication activation, actives largely listed as activators; 1.8% of 340,000 active; AID 624297, 2012; further: % of control where 0% means no effect; nearly all actives have a fitted effect of over 55% in size
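Readout is total intensity of Hoechst-stained nuclei, excited at 405 nm and collected at 500-530 nm. Compound treatment lasted 48 hr at 37 C in 5% CO2 before staining.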
KB-V1 cytotox – qHTS assay for MDR1-selective chemotherapeutics: Primary screen using the drug-selected MDR subline cells KB-V1; KB-V1 MDR cells viability, CellTiter-Glo, 72 h; Potency, µM (titrated, usually from 46.1 µM), hits mostly cytotoxic; 3.4% of 400,000 active; further: on the % scale 0 is the no-effect control and ±100 the full control effect; nearly all actives have a fitted effect of over 60% in size
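Cytotoxicity toward P-gp-expressing KB-V1 cells was determined as loss of CellTiter-Glo luminescence after 72 h at 37 degrees C. Compounds were tested in quantitative HTS format across a concentration range, with curves fitted to normalized data.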
Numbers without * were called inactive; i = inactive; ? = inconclusive; . = no result given; [ ] = remark or other dose. The call rests on the fitted dose curve; in most records, active means well fitted curve in the direction sought with a large enough effect; inconclusive means small, poorly fitted or top-dose-only effect, or another doubt; inactive means no such curve, though single readings can be large; an effect the other way counts as inactive or inconclusive. Potency means the concentration at half of the fitted maximal effect.

SMILES	MCF10A rereplic	RORgamma inh	Gal4-VP16 FLuc	KB-3-1 tox	SW480 rerep	KB-V1 cytotox
COc1ncc2nc(-c3cccs3)c(=O)n(CCc3ccccc3)c2n1	.	10.0%	25.3%	.	.	.
O=C(Nc1ccc2c(c1)OCO2)c1cc(-c2ccc(Cl)cc2)on1	.	.	.	i	.	i
O=C(CSc1ncnc2c1nnn2Cc1ccccc1F)NCC1CCCO1 (stereo not given)	?	12.6µM*	-29.0%	i	0.4%	i
S=C(NNc1nc(Nc2ccccc2)nc(N2CCCCC2)n1)NC1CCCCC1	3.7%	4.47µM*	12.6µM*	i	-1.1%	i
OCCN1CCN(CC/C=C2/c3ccccc3Sc3ccc(Cl)cc32)CC1	4.61µM*	.	.	i	29.1%	i
Nc1n[nH]c(N)c1N=Nc1ccccc1	-12.6%	-41.8%	24.9%	i	16.4µM*	i
Clc1ccc(-c2nnc3c4ccccc4nc(N4CCOCC4)n23)cc1Cl	?	?	12.7%	i	-12.5%	2.59µM*
CC(=O)NCCNc1nc(-c2ccccc2Cl)nc2ccccc12	.	-14.5%	8.0%	.	.	.
CCOc1ccc(C(C)NC(=O)C2CCN(S(=O)(=O)c3ccc(OC)cc3)CC2)cc1OCC (stereo not given)	0.8%	.	.	i	4.2%	20.6µM*
CCCC(=O)Nc1ccc2oc(-c3ccc(OC)c(Br)c3)nc2c1	18.4µM*	18.2%	-20.5%	i	?	2.59µM*
Cc1cc(C(=O)N/N=C2\CC(=O)CC(C)(C)C2)c(C)n1-c1ccc(F)cc1	7.9%	-27.2%	4.1%	i	3.2%	?
O=C(NCc1ccccc1)C1c2ccccc2OCC(=O)N1Cc1cccnc1 (stereo not given)	.	.	.	i	.	i
CCN(CCc1ccccc1)c1ccc2c(c1)C1CC2CCN1Cc1ccccc1 (stereo not given)	.	.	.	?	.	i
O=C(CSc1nc2ccccc2c(=O)n1CCCN1CCOCC1)NC12CC3CC(CC(C3)C1)C2	?	14.1µM*	-15.7%	i	-22.6%	9.2µM*
Cc1nc2ccn(Cc3cccnc3)c(=O)c2cc1C(=O)NCc1ccc(Cl)cc1	.	.	.	?	.	i
CC(NC(=S)Nc1ccccc1C(F)(F)F)C1CC2CCC1C2 (stereo not given)	-22.2%	3.16µM*	10µM*	i	0.5%	?
Cc1ccc(NC(=O)c2cnc3cc(C)ccn3c2=O)c(C)c1	.	.	.	i	.	i
Cn1c(NCc2ccc(Cl)cc2)nc2ccccc21	-0.8%	-37.2%	-10.1%	i	0.7%	i
COc1ccc(Cc2nnc(SCC(=O)c3ccc(OC)cc3)o2)cc1	6.51µM*	1.6%	11.2%	i	-20.3%	i
C=CCn1c(COc2ccccc2OC)nc2ccccc21	12.0%	?	?	i	-1.9%	i
Cc1cc(N2CCN(S(=O)(=O)c3ccc(Cl)c(Cl)c3)CC2)c2ccccc2n1	?	-0.1%	-3.7%	20.6µM*	7.3%	?
O=C(/C=C/c1ccc([N+](=O)[O-])cc1)Nc1cccc(S(=O)(=O)NC2=NCCCCC2)c1	10.4%	.	.	i	0.8%	18.4µM*
CN(c1ccccc1)S(=O)(=O)c1cccc(NC(=O)CSc2nncn2C)c1	-4.9%	20.0%	-10.6%	i	-8.2%	i
CC1=NN(c2nc(-c3ccc(F)cc3)cs2)C(=O)C1	?	12.6µM*	-7.6%	i	-8.9%	i
